Compound activity as filed in PubChem.
Only some compounds are listed: those with a hit (about 1.2% of all), similar ones and a draw of the others.
MLL AF4-AF9 inh – MLL-AF4/AF9 protein interaction inhibition. AlphaScreen, biotin-AF4 peptide binding to FLAG-AF9. inhibition, % at 10 µM. P42568. actives 0.47% (n = 350,000). AID 651704;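 active means every replicate reaching a set inhibition limit, whatever the replicate mean, cut at about 25% in these data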
N-glyco inh – blocks N-linked glycosylation in D54 reporter cells. D54 ERlucT glycosylation luciferase reporter, 24 h; percent of 100 nM tunicamycin response. reporter increase, % at 12.5 µM. AID 588692. actives 0.23% (n = 360,000);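 active means mean luciferase reporter signal, scaled so untreated is 0 and the glycosylation-blocking control 100, at or above a set limit in every replicate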;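 further: luciferase carries N-glycosylation sites so blocking glycosylation raises the light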
RAD54 branch – RAD54 (human) branch migration inhibition | Q92698 | actives 0.14% (n = 360,000) | AID 602329 | inhibition, % at 10.4 µM | RAD54 Holliday junction branch migration, FAM/BHQ fluorescence;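 active means mean normalized replicate activity at least 40 and at least half of replicates scoring 40 or more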;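 further: inhibitors cause a drop in the FAM fluorescence signal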
RAD52 inh – inhibitors of human RAD52 DNA annealing | P43351 | recombinant RAD52 DNA annealing, FRET fluorescence | inhibition, % at 18.7 µM | actives 0.46% (n = 360,000) | AID 651710;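 active means every replicate showing at least 50% inhibition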
Target sequence (P43351 whole entry, looked up): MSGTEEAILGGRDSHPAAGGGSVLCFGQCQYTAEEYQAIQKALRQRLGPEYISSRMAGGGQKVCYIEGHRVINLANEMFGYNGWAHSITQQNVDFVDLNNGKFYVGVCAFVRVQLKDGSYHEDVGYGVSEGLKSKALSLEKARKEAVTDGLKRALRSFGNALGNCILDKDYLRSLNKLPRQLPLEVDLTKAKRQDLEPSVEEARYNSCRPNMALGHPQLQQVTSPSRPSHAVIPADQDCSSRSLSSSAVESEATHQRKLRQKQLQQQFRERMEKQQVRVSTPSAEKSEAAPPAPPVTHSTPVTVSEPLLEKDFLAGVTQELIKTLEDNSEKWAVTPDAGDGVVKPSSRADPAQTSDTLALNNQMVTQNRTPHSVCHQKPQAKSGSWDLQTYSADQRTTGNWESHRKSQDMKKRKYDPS
CASP6 VEID inh – caspase-6 (human) enzyme inhibition; purified caspase-6, Z-VEID-R110 cleavage fluorescence; actives 0.53% (n = 350,000); inhibition, % at 12.5 µM; P55212;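 active means mean inhibition across replicates at least about 35%, with every replicate also reaching that limit, limit read from the data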
Target sequence (P55212 24-179 limits assumed): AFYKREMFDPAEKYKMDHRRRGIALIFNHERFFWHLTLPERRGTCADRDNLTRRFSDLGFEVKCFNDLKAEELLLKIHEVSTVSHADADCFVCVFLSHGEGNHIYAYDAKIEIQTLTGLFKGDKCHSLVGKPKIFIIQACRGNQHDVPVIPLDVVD
Target sequence (P55212 194-293 limits assumed): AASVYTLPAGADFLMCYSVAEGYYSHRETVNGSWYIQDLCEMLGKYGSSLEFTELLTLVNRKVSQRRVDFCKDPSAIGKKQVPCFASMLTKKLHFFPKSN
Hits are given with their value; ! = not confirmed by another sample.

Results for O=C(C[C@H]1CC[C@@H]2[C@H](COC[C@H](O)CN2S(=O)(=O)c2ccccc2)O1)NCC1CCCCC1 ?
MLL AF4-AF9 inh: inactive; RAD54 branch: inactive; RAD52 inh: 55.5; CASP6 VEID inh: inactive

Results for Cc1noc(C)c1NC(=O)N(C)C[C@H]1Oc2cc(C#CCC3CCCC3)ccc2S(=O)(=O)N([C@H](C)CO)C[C@H]1C ?
MLL AF4-AF9 inh: 37; RAD54 branch: inactive; RAD52 inh: inactive; CASP6 VEID inh: inactive

How did O=C1CC(=O)NC(SCC(=O)Nc2ccccc2[N+](=O)[O-])=N1 do in these assays?
MLL AF4-AF9 inh: inactive; N-glyco inh: inactive; RAD54 branch: inactive; RAD52 inh: inactive; CASP6 VEID inh: 41

Results for CCC(=O)N1[C@@H]2Cn3c(ccc(-c4ccccc4)c3=O)[C@H]1[C@@H](C(=O)N1CCc3ccccc3C1)[C@@H]2CO ?
MLL AF4-AF9 inh: inactive; RAD54 branch: inactive; RAD52 inh: inactive; CASP6 VEID inh: inactive

Results for C[C@H](CO)N1C[C@H](C)[C@H](CN(C)S(C)(=O)=O)Oc2c(NC(=O)Nc3ccc(F)cc3)cccc2C1=O ?
MLL AF4-AF9 inh: inactive; RAD54 branch: inactive; RAD52 inh: inactive; CASP6 VEID inh: inactive

What do the screens show for `OC[C@@H]1[C@H](c2ccccc2)C2(CN(Cc3cccnc3)C2)N1Cc1ccncc1`?
MLL AF4-AF9 inh: inactive; RAD52 inh: inactive; CASP6 VEID inh: inactive

How did CCOc1cc(S(=O)(=O)NCc2ccc(OC)cc2)c(OCC)cc1-n1cnnn1 do in these assays?
N-glyco inh: 29.8; RAD54 branch: inactive

What do the screens show for `COc1ccccc1-c1ccc2n(c1=O)C[C@H]1[C@H](CO)[C@@H](C(=O)N(C)C)N(C(=O)c3cccnc3)[C@@H]21`?
MLL AF4-AF9 inh: inactive; RAD54 branch: inactive; RAD52 inh: inactive; CASP6 VEID inh: inactive

How did COc1ccc(S(=O)(=O)NC[C@H]2CC[C@H]3[C@H](CN3Cc3cc(F)ccc3F)O2)cc1 do in these assays?
MLL AF4-AF9 inh: inactive; RAD52 inh: 66; CASP6 VEID inh: inactive

How did Cc1ccc(C(=O)N/C(=C\c2ccco2)C(=O)NCCc2c[nH]c3ccccc23)cc1 do in these assays?
MLL AF4-AF9 inh: inactive; N-glyco inh: 30; RAD52 inh: inactive; CASP6 VEID inh: inactive

Results for C[C@@]12C(=O)Nc3ccc(F)cc3C(=O)N1[C@H]1c3ccccc3OC[C@@H]1[C@@H]2c1ccccc1 ?
N-glyco inh: inactive; RAD54 branch: inactive

What do the screens show for `N#Cc1cccc(-c2ccc3c(c2)[C@H]2[C@H](CCN2S(=O)(=O)c2ccccc2F)[C@H](CO)N3)c1`?
MLL AF4-AF9 inh: inactive; RAD54 branch: inactive; RAD52 inh: inactive; CASP6 VEID inh: inactive

Results for Cc1ccc(-c2ccccc2[C@H]2[C@@H](CO)N(S(C)(=O)=O)[C@H]2C#N)cc1 ?
MLL AF4-AF9 inh: inactive; RAD52 inh: 101; CASP6 VEID inh: inactive

Results for COc1ccc2c3c([nH]c2c1)[C@H](CO)N(S(C)(=O)=O)CC31CCN(Cc2cccc(F)c2)CC1 ?
MLL AF4-AF9 inh: 36

How did COc1ccccc1NC(=O)N1CCCCN2[C@H](C1)[C@@H](c1ccc(-c3cccc(F)c3)cc1)[C@@H]2CO do in these assays?
MLL AF4-AF9 inh: inactive; RAD54 branch: inactive; RAD52 inh: inactive; CASP6 VEID inh: inactive

How did COc1cccc(/C=N/N2CCN(c3ccccc3OC)CC2)c1 do in these assays?
N-glyco inh: inactive; RAD54 branch: inactive

What do the screens show for `N=C(N)c1ccc(N)cc1`?
MLL AF4-AF9 inh: inactive; N-glyco inh: inactive; RAD54 branch: inactive; RAD52 inh: 100; CASP6 VEID inh: inactive

Results for COc1ccc(-c2n[nH]c3c2CN(C(=O)c2ccc(OC)c(OC)c2)CC3)cc1 ?
MLL AF4-AF9 inh: inactive; N-glyco inh: 39; RAD54 branch: inactive; RAD52 inh: inactive; CASP6 VEID inh: inactive

How did COc1ccc(NC(=O)N(C)C[C@@H]2OCCCC[C@H](C)Oc3ccc(NC(=O)Nc4ccc(C(F)(F)F)cc4)cc3C(=O)N([C@H](C)CO)C[C@@H]2C)cc1 do in these assays?
MLL AF4-AF9 inh: inactive; RAD54 branch: inactive; RAD52 inh: inactive; CASP6 VEID inh: inactive

Results for COc1cc(CNc2ccc3[nH]c(=O)[nH]c3c2)cc(Br)c1OCc1ccc(F)cc1 ?
MLL AF4-AF9 inh: inactive; N-glyco inh: inactive; RAD54 branch: inactive; RAD52 inh: inactive; CASP6 VEID inh: inactive

How did O=C1NC(c2cccc(Br)c2)=N/C1=C\c1ccco1 do in these assays?
MLL AF4-AF9 inh: inactive; N-glyco inh: inactive; RAD52 inh: inactive; CASP6 VEID inh: inactive

What do the screens show for `CCOC(=O)/C(=N\Nc1ncnc2ccccc12)c1ccc(C)cc1`?
MLL AF4-AF9 inh: 42; N-glyco inh: inactive; RAD54 branch: inactive; RAD52 inh: inactive; CASP6 VEID inh: inactive

How did C[C@@H]1CN([C@H](C)CO)C(=O)c2cc(NC(=O)CCC(F)(F)F)ccc2O[C@@H](C)CCCCO[C@H]1CN(C)C(=O)CCC(F)(F)F do in these assays?
MLL AF4-AF9 inh: inactive; RAD54 branch: inactive; RAD52 inh: inactive; CASP6 VEID inh: inactive

Results for O=C(NC1=C(NC2CCS(=O)(=O)C2)C(=O)c2ccccc2C1=O)c1ccccc1 (centres undefined) ?
MLL AF4-AF9 inh: inactive; N-glyco inh: inactive; RAD54 branch: inactive; RAD52 inh: inactive; CASP6 VEID inh: 95

Results for C[C@@H]1CN([C@@H](C)CO)C(=O)CCCn2cc(nn2)CO[C@@H]1CN(C)S(=O)(=O)c1ccccc1 ?
MLL AF4-AF9 inh: inactive; RAD54 branch: inactive; RAD52 inh: inactive; CASP6 VEID inh: inactive

Results for COc1ccc(C(=O)Nc2cc(C(=O)O)cc(C(=O)O)c2)cc1Cl ?
MLL AF4-AF9 inh: inactive; N-glyco inh: inactive; RAD52 inh: inactive; CASP6 VEID inh: 82

How did C[C@@H](NC(=O)C[C@@H]1CC[C@H]2[C@@H](COC[C@@H](O)CN2Cc2cc(F)ccc2F)O1)c1ccccc1 do in these assays?
MLL AF4-AF9 inh: inactive; RAD54 branch: inactive; RAD52 inh: inactive; CASP6 VEID inh: inactive

How did COc1ccc2c3c([nH]c2c1)[C@H](CO)N(CC1CC1)CC31CN(C(=O)c2ccccc2F)C1 do in these assays?
MLL AF4-AF9 inh: inactive

Results for C[C@@H]1CCCCO[C@H](CN(C)Cc2ccc3c(c2)OCO3)[C@@H](C)CN([C@H](C)CO)C(=O)c2cc(NC(=O)C3CCCCC3)ccc2O1 ?
MLL AF4-AF9 inh: inactive; RAD54 branch: inactive; RAD52 inh: inactive; CASP6 VEID inh: inactive

Results for COc1ccc(S(=O)(=O)N2CCC3(CC2)CN(C(=O)CN(C)C)[C@H](CO)c2c3c3ccc(OC)cc3n2C)cc1 ?
MLL AF4-AF9 inh: 33.1; RAD52 inh: 57.3; CASP6 VEID inh: inactive

How did CCOC(=O)N1CCN(Cc2cc(Cl)c3cccnc3c2O)CC1 do in these assays?
MLL AF4-AF9 inh: 69.9; RAD52 inh: inactive; CASP6 VEID inh: inactive

What do the screens show for `CCOC(=O)C/C(=N\Nc1ncnc2ccccc12)c1ccccc1`?
MLL AF4-AF9 inh: inactive; N-glyco inh: inactive; RAD54 branch: inactive; RAD52 inh: inactive; CASP6 VEID inh: inactive

What do the screens show for `O=CC(O)C1OC(=O)C(O)C1O` (centres undefined)?
MLL AF4-AF9 inh: inactive; N-glyco inh: inactive; RAD54 branch: inactive; RAD52 inh: inactive; CASP6 VEID inh: 41
